# Experimental data from PubChem BioAssay (NCATS).
# Inconclusive results are not listed. Calls of active or inactive are those of the source. Unless noted, calls follow the shape of the dose curve; as a rule, active = well fitted curve in the direction sought with a large enough effect; inconclusive = small, poorly fitted or top-dose-only effect, or another doubt; inactive = no such curve, though single readings can be large; an effect the other way counts as inactive or inconclusive.
# Columns and labels:
# [1] = biological target: Lysosomal acid glucosylceramidase (Homo sapiens) (UniProt P04062); test: Glucocerebrosidase-p2 (AID 348; in the data active = potency below about 10 µM; also: potency is read from the fitted curve at half-maximal effect); conditions: purified GBA, blue fluorogenic substrate, 40 min
# Outline: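 Compounds titrated from 0.6 nM upwards against 0.2 nM enzyme in pH 5.9 citric acid/KH2PO4, taurocholate, tween-20; blue fluorogenic substrate 80 uM, 40 min room temperature, stopped and read Ex 365/Em 440 for AC50.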
# [2] = AP1 Signaling Pathway (AID 357; active = well fitted curve in either direction with a large enough effect, not every such curve was filed as active;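 also: ME-180 reporter cells stimulated with EGF at its EC50 level; % is scaled to controls: 0 for no effect and ±100 for the full control effect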); conditions: ME-180 (cervical carcinoma) AP-1-bla reporter, EGF-induced, beta-lactamase ratio, 5 h; at 7.69 µM (top of the series) unless noted
# Outline: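 A ratiometric CCF4 readout (405 nm excitation; 460 and 530 nm emission) quantified AP-1-driven beta-lactamase in ME-180 cells after 5 h with compound and EC50 EGF; AC50 values were derived for activators and inhibitors.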
# [3] = NFAT Signaling Pathway (AID 444; active = well fitted curve in either direction with a large enough effect, not every such curve was filed as active;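 also: carbachol stimulus at about its EC50 of 1 µM final; % is scaled to controls: 0 for no effect and ±100 for the full control effect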); conditions: Jurkat NFAT-bla M1, carbachol, beta-lactamase ratio, 5 h; at 7.69 µM (top of the series) unless noted
# Outline: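 Jurkat cells with NFAT-driven β-lactamase reporter and co-expressed M1 receptor, stimulated with carbachol (final 1 uM, ~EC50), compound titration, 5 h at 37 °C. CCF4 loaded 1 h at RT; 460/530 nm ratio gave %activity and AC50.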
# [4] = biological target: Glucocorticoid receptor (Homo sapiens) (UniProt P04150); test: GR-GFP Redistribution (AID 450;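 active = compounds whose dose series gives a full or clear partial fitted curve of increased nuclear translocation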; also: potency is read from the fitted curve at half-maximal effect); conditions: U2OS GR-GFP nuclear translocation, laser cytometry, 2 h
# [5] = biological target: Glucocorticoid receptor (Homo sapiens) (UniProt P04150); test: GR-EFC Redistribution (AID 451; calls by dose curve; also: potency is read from the fitted curve at half-maximal effect); conditions: CHO-K1 GR-EFC translocation, beta-gal luminescence, 2 h
# Outline: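 CHO-K1 cells expressing nuclear EA and GR-ED fragments of b-gal; compounds titrated up to 46 uM final, 2 h at 37 C. GR nuclear translocation read as complemented b-gal luminescence after 1 h RT detection.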
# [6] = biological target: Mitogen-activated protein kinase 10 (Mus musculus) (UniProt Q61831); test: JNK3 AlphaScreen Assay (AID 530; active = well fitted curve in either direction with a large enough effect, not every such curve was filed as active;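 also: kinase came from lysate of stimulated human HepG2 cells; signal reports phosphorylation of biotinylated GST-cJun 1-79 at Ser73 with 10 µM ATP; % is scaled to controls: 0 for no effect and ±100 for the full control effect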)
# Outline: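 Pre-activated (IL-1β/TNFα) JNK3 in HepG2 lysates phosphorylates biotin-GST-cJun(1-79), 10 uM ATP; anti-phospho-cJun(Ser73) AlphaScreen read at room temperature, pH 7.6 Tris buffer. Compounds pre-incubated 15 min as titrations.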
# [7] = biological target: 3',5'-cyclic-AMP phosphodiesterase 4B (Homo sapiens) (UniProt Q07343); test: qHTS Assay for Inhibitors of PDE-IV (AID 607; active = well fitted activation curve with a large enough effect in the main read-out, with a control signal flat, not every such curve was filed as active; also: % of control where 0% means no effect)
# Outline: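 The readout is membrane depolarisation from a cAMP-sensing CNG channel, detected with a potential dye at ex 535/em 590. Cells were HEK293-derived (endogenous PDE-IV) at 1000 cells/well, titrated up to 22.9 uM final.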
# [8] = biological target: Cytochrome P450 3A4 (Homo sapiens) (UniProt P08684); test: qHTS Assay for Inhibitors and Substrates of Cytochrome P450 3A4 (AID 884); also: % is scaled to controls: 0 for no effect and ±100 for the full control effect; nearly all actives have a fitted effect of over 50% in size
# Outline: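 20 nM human CYP3A4 with 25 uM Luciferin-PPXE (at KM) in 200 mM KPO4, preincubated 10 min with compound; NADPH regeneration started a 60 min RT reaction. Luciferin detected by luminescence, normalized to 57 uM ketoconazole as full inhibition.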
# [9] = Confirmation and Secondary Assay for Modulators of Hemoglobin Beta Chain Splicing at IVS2 654 locus (AID 910);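 also: HeLa cells stably carrying EGFP split by mutant beta-globin IVS2-654 intron; % of control where 0% means no effect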
# Outline: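 HeLa cells stably expressing EGFP interrupted by β-globin IVS2-654 intron, seeded overnight in Opti-MEM/2% FCS, then treated 2 days at 37 °C. Restored splicing read as total peak GFP intensity per well by laser scanning cytometry (488 nm excitation, 500–520 nm emission); 500 nM antisense PNA as control.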
# [10] = Confirmation and Secondary Assay for Modulators of Hemoglobin Beta Chain Splicing at IVS2 705 locus (AID 930);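 also: HeLa cells stably expressing the EGFP-705 splicing reporter; GFP fluorescence per well restored by corrected splicing of the IVS2-705 intron in EGFP; % of control where 0% means no effect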
# Outline: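 Read-out: total peak GFP fluorescence per well (488 nm excitation, 500-520 nm emission) by laser-scanning cytometry. Cells: HeLa EGFP-705 splicing reporter, 2 days compound exposure in Optimem/2% FCS.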
# [11] = qHTS Assay for Lipid Storage Modulators (AID 1519; calls by dose curve; as to activity change, negative = inhibition: % is scaled to controls: 0 for no effect and ±100 for the full control effect); conditions: Drosophila S3 cells, BODIPY lipid droplet/cell ratio, laser cytometry, cells loaded with oleic acid; for activity change, negative = inhibition: at 57.5 µM (top of the series)
# Outline: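 Cells seeded at 5,000 per well were treated with compounds over a concentration series and loaded with oleic acid (400 uM, as added). Lipid droplet fluorescence (488 nm excitation, 500-530 nm channel) was read by laser-scanning cytometry and normalized to 20 uM Triacsin C.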
# [12] = biological target: Glutathione peroxidase 1 (Homo sapiens) (UniProt P07203); test: Primary qHTS Assay for Inhibitors of Recombinant Selenoprotein Glutathione Peroxidase 1 (GPX1) (AID 1845191); conditions: outcome: dose series up to 48.8 µM unless noted; also: nearly all actives have a fitted effect of over 65% in size
# Outline: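 GR-coupled assay: compounds preincubated 30 min at room temperature with GPX1, then reaction started with CHP; final 10 nM GPX1, 1 mM GSH, 0.5 mM CHP, 0.5 mM NADPH, 100 nM GR, 0.01% BSA, pH 7.5 Tris buffer. NADPH fluorescence (340/450 nm) read at 0 and 15 min.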
# [13] = biological target: Ubiquitin carboxyl-terminal hydrolase 1 (Homo sapiens) (UniProt O94782); test: Inhibitors of USP1/UAF1: Pilot qHTS (AID 504865); also: nearly all actives have a fitted effect of over 35% in size; also: potency is read from the fitted curve at half-maximal effect
# Outline: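 1nM USP1/UAF1 + cpd, 15 min RT; start w/ Ub-Rho 150nM final; kinetic FL 480/540 nm, 6 reads q60 s. Buffer 50mM HEPES pH 7.8, 0.5mM EDTA, 1mM TCEP, 0.01% Tween-20, 0.1 mg/ml BSA.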
# [14] = qHTS profiling for inhibitors of Plasmodium falciparum proliferation (AID 504749);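 also: 0% = DMSO vehicle and full inhibition = artemisinin control; nearly all actives have a fitted effect of over 60% in size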; conditions: P. falciparum in erythrocytes, SYBR Green DNA, 72 h, at 28.7 µM (top of the series)
# Outline: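 P. falciparum-infected erythrocytes (0.3% parasitemia, 2.5% hematocrit) incubated with compound 72 h at 37 C, 5% CO2. Parasite DNA detected by SYBR Green after lysis, overnight at room temperature; normalised to 0.29 uM artemisinin and DMSO.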
# [15] = measured here: cell count channel max response
# [16] = measured here: lipid channel max response
# Chain of Cytochrome P450 3A4 (Homo sapiens) (P08684 whole entry, looked up): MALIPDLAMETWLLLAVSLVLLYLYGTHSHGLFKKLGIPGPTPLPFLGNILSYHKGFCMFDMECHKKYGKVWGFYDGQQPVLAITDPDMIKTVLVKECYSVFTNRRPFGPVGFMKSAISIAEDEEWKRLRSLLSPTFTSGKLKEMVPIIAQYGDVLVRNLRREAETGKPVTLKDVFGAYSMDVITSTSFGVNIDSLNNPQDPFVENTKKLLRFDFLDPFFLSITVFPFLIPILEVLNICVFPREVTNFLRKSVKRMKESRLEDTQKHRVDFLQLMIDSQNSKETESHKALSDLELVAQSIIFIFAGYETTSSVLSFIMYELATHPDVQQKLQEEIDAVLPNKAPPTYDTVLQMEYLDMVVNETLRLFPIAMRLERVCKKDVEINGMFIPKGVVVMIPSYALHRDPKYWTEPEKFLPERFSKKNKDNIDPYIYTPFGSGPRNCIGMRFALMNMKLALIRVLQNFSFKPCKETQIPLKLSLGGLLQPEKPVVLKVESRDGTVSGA
# Chain of Ubiquitin carboxyl-terminal hydrolase 1 (Homo sapiens) (O94782 whole entry, looked up): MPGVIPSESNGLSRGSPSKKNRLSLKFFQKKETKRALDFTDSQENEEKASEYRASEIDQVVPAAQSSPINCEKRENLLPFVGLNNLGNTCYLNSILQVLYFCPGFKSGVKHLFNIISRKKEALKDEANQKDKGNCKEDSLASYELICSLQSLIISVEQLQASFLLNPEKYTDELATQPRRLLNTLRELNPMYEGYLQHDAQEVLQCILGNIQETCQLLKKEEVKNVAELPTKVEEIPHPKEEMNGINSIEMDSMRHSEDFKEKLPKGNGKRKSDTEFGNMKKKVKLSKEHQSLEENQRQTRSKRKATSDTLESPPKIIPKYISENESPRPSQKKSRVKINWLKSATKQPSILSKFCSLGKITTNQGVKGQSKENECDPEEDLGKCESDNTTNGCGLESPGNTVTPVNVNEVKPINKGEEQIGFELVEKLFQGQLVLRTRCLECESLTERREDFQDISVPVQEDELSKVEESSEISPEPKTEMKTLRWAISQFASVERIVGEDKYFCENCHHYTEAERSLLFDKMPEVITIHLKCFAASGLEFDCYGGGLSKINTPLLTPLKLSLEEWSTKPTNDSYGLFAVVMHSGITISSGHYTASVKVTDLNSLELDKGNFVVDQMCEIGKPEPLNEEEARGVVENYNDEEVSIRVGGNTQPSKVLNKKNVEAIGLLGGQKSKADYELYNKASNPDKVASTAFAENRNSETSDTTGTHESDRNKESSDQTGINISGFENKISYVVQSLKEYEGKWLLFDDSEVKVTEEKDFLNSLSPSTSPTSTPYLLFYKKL
# Chain of Glucocorticoid receptor (Homo sapiens) (P04150 whole entry, looked up, the tested form may be a part): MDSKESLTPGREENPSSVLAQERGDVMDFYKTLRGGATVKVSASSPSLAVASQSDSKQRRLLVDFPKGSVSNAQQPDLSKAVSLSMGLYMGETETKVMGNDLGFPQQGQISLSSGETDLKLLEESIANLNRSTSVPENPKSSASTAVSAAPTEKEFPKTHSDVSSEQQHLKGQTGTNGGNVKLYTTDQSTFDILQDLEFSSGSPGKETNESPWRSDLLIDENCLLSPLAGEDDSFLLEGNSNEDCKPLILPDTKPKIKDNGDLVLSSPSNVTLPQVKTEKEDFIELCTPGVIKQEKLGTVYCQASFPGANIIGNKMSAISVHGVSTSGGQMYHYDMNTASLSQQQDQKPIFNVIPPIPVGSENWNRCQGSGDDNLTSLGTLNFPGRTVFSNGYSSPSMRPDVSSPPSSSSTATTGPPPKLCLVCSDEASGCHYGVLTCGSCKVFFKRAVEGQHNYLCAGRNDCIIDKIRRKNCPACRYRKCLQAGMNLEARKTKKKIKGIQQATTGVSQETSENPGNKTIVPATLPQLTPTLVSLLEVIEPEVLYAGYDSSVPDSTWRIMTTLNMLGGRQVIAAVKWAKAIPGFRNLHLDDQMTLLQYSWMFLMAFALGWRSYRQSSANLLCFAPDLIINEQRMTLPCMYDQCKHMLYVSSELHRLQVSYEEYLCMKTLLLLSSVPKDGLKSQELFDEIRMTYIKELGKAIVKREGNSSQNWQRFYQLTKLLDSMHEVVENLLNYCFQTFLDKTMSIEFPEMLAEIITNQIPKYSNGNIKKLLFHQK
# Chain of Glutathione peroxidase 1 (Homo sapiens) (P07203 whole entry, looked up): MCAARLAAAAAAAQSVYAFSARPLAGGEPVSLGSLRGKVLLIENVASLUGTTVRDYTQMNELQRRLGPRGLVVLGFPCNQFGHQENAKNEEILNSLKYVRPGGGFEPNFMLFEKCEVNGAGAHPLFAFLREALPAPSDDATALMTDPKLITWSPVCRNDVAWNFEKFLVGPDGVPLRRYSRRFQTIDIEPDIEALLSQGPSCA
# Chain of Lysosomal acid glucosylceramidase (Homo sapiens) (P04062 whole entry, looked up): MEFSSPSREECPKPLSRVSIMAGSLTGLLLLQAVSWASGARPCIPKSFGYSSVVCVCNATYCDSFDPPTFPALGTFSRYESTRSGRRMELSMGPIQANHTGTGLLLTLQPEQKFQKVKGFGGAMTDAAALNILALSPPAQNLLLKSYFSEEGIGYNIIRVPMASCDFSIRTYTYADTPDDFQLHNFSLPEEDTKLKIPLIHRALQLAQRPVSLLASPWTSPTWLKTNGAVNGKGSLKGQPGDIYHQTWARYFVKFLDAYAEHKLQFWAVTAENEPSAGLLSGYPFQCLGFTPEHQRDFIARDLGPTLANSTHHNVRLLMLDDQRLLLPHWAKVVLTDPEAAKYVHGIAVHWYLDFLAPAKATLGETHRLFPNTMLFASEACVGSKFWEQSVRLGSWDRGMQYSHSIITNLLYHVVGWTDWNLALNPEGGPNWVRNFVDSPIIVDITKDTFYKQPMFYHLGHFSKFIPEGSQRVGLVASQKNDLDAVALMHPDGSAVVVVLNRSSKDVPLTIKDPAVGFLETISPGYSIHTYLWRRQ
# Chain of 3',5'-cyclic-AMP phosphodiesterase 4B (Homo sapiens) (Q07343 whole entry, looked up): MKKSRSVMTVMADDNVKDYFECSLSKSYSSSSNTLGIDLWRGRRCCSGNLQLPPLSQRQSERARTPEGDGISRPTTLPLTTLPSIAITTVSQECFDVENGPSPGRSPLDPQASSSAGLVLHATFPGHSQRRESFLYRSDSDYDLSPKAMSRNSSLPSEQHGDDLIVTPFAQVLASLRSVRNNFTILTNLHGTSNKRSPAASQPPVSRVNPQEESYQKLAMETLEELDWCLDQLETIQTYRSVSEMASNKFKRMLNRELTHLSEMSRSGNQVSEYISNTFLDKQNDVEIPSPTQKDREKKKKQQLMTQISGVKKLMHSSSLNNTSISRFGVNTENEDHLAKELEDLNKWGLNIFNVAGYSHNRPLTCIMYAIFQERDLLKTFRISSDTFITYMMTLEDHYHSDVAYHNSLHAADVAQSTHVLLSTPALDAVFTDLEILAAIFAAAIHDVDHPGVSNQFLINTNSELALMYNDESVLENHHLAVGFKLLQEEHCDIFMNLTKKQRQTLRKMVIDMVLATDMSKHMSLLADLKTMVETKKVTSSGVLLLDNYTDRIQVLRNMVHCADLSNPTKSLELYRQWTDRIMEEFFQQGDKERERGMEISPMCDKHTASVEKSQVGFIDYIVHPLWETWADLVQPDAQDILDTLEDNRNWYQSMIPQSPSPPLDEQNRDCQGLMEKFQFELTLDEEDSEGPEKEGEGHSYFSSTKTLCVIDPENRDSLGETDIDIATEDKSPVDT
SMILES,Potency [1],"activity change, negative = inhibition [2]","activity change, negative = inhibition [3]",Potency [4],Potency [5],"activity change, negative = inhibition [6]",Potency [7],Potency [8],Potency [9],outcome [10],"activity change, negative = inhibition [11]","max response [11, 15] [%]","max response [11, 16] [%]",outcome [12],Potency [13],Potency [6],"activity, negative = inhibition ([14]; parasite line A)","activity, negative = inhibition ([14]; parasite line B)"
CC(C)(S)[C@H](N)C(=O)O,> 11.4 µM (inactive),1.59% (inactive),8.46% (inactive),> 46 µM (inactive),> 9.22 µM (inactive),1.55% [at 11.4 µM] (inactive),inactive,inactive,inactive,inactive,4.84% (inactive),10.4,19.3,inactive [at 4.49 µM],–,–,–,–
CN1C(CC(=O)c2ccccc2)CCCC1CC(O)c1ccccc1 (configuration not stated),–,–,–,–,–,–,–,inactive,–,inactive,-2.13% (inactive),13,12.2,inactive,inactive,–,–,–
COS(C)(=O)=O,–,–,–,–,–,–,–,inactive,–,inactive,5.21% (inactive),-1.86,4.2,–,inactive,inactive,–,–
O=C(Cc1cccs1)NC1C(=O)N2C(C(=O)[O-])=C(C[n+]3ccccc3)CSC12 (configuration not stated),–,–,–,–,–,–,–,inactive,inactive,inactive,7.61% (inactive),18,28.7,–,79.4 µM (active),–,4.33% (inactive),-24.5% (inactive)
